{"source": "PubChem BioAssay (NCATS)", "note": "Activity calls are given as the source filed them. The rule behind the calls is not given here. Potency is the fitted concentration of half-maximal effect."}
{"test_system": "HIV-1 nucleocapsid protein NCp7 (binding to TG oligonucleotide)", "experiment": "HIV Nucleocapsid (AID 346);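 note: potency is for inhibitors that block NC binding and lower polarization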", "details": "HIV-1 NC / fluorescein-TGTGTGTG probe, fluorescence polarization", "procedure,_shortened": "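Fluorescence polarization binding of 100 nM HIV-1 NC to 10 nM fluorescein-labelled TG4xF oligonucleotide. Buffer was Hepes pH 7.5 with 250mM NaCl, 1uM ZnCl2, TCEP and 2-mercaptoethanol. Compounds were incubated 1 hr at room temperature before the read.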"}
{"smiles": "COc1cccc(Cn2c(=O)c(CCc3ccccc3)nc3cnc(OC)nc32)c1", "Potency": "> 20 µM (inactive)"}
{"smiles": "COc1cccc(Cn2c(=O)c(C)nc3cnc(OC)nc32)c1", "Potency": "> 20 µM (inactive)"}
{"smiles": "Cc1ccccc1-c1ccc2ncnc(NC3CC3)c2c1", "Potency": "> 20 µM (inactive)"}
{"smiles": "c1nc(NCCN2CCOCC2)c2cc(-c3ccc4c(c3)OCO4)ccc2n1", "Potency": "> 20 µM (inactive)"}
{"smiles": "Cc1cnc(CNc2ccnc(-c3ccccc3CN(C)C)n2)cn1", "Potency": "> 20 µM (inactive)"}
{"smiles": "Cc1cnc(CNc2ccnc(-c3cccc(C#N)c3)n2)cn1", "Potency": "> 20 µM (inactive)"}
{"smiles": "CN(C)Cc1ccccc1-c1cc(N(C)C)ncn1", "Potency": "> 20 µM (inactive)"}
{"smiles": "Cn1cccc1C(=O)N1CCC2(CCCN(Cc3ccccc3)C2)CC1", "Potency": "> 20 µM (inactive)"}
{"smiles": "CN(C)c1ccc(-c2nc(NCCc3cnc[nH]3)c3ccccc3n2)cc1", "Potency": "> 20 µM (inactive)"}
{"smiles": "COc1ccc(Nc2ncc3nc(-c4cccs4)c(=O)n(Cc4cccc(OC)c4)c3n2)cc1", "Potency": "16 µM (inactive)"}
{"smiles": "c1csc(CNc2nc(-c3ccoc3)nc3ccccc23)c1", "Potency": "> 20 µM (inactive)"}
{"smiles": "N#CCCn1c(=O)c(-c2ccc(Cl)cc2)nc2cnc(N3CCOCC3)nc21", "Potency": "> 20 µM (inactive)"}
{"smiles": "COCCn1c(=O)c(CCc2ccccc2)nc2cnc(N(C)C)nc21", "Potency": "> 20 µM (inactive)"}
{"smiles": "COc1ccc2[nH]cc(CCNc3ncncc3-c3ccccc3C)c2c1", "Potency": "> 20 µM (inactive)"}
{"smiles": "COc1ccc(Oc2ncc3nc(C)c(=O)n(-c4ccc(OC)cc4)c3n2)cc1", "Potency": "> 20 µM (inactive)"}
{"smiles": "COc1ncc2nc(-c3ccc(Cl)cc3)c(=O)n(C)c2n1", "Potency": "> 20 µM (inactive)"}
{"smiles": "COc1ccccc1-c1nccc(NCc2cccs2)n1", "Potency": "> 20 µM (inactive)"}
{"smiles": "COc1ccccc1CNc1nc(-c2ccccc2OC)nc2ccccc12", "Potency": "> 20 µM (inactive)"}
{"smiles": "COCCn1c(=O)c(-c2cn(C)c3ccccc23)nc2cnc(N3CCNCC3)nc21", "Potency": "> 20 µM (inactive)"}
{"smiles": "N#Cc1cccc(-c2nc(Nc3ccccc3)c3ccccc3n2)c1", "Potency": "> 20 µM (inactive)"}
{"smiles": "COc1cccc(Cn2c(=O)c(-c3cn(C)c4ccccc34)nc3cnc(OC)nc32)c1", "Potency": "> 20 µM (inactive)"}
{"smiles": "COc1ccccc1-c1cncnc1-n1ccnc1", "Potency": "> 20 µM (inactive)"}
{"smiles": "CN(C)C(=O)c1ccc(-c2cc(-n3ccnc3)ncn2)cc1", "Potency": "> 20 µM (inactive)"}
{"smiles": "Cn1cc(-c2nc3cnc(N4CCOCC4)nc3n(CCC#N)c2=O)c2ccccc21", "Potency": "> 4 µM (inactive)"}
{"smiles": "Cc1ccccc1-c1nccc(-n2ccnc2)n1", "Potency": "> 20 µM (inactive)"}
{"smiles": "COc1ncc2nc(C)c(=O)n(C3CC3)c2n1", "Potency": "> 20 µM (inactive)"}
{"smiles": "Cc1noc(C)c1C(=O)N1CCC[C@@]2(CCN(c3ncccn3)C2)C1", "Potency": "> 20 µM (inactive)"}
{"smiles": "CN(C)c1nc(-c2ccoc2)nc2ccccc12", "Potency": "> 20 µM (inactive)"}
{"smiles": "COc1cccc(Cn2c(=O)cnc3cnc(Oc4cccc(Cl)c4)nc32)c1", "Potency": "> 20 µM (inactive)"}
{"smiles": "CCNc1ncc2nc(CCc3ccccc3)c(=O)n(Cc3cccc(OC)c3)c2n1", "Potency": "> 20 µM (inactive)"}
{"smiles": "CCNc1ncc2nc(-c3ccc(OC)cc3)c(=O)n(CCc3ccccc3)c2n1", "Potency": "> 4 µM (inactive)"}
{"smiles": "O=C(Oc1ccccc1)N1CCC2(CC1)CN(c1ccccc1)C2", "Potency": "> 20 µM (inactive)"}
{"smiles": "CN(C)Cc1ccccc1-c1nc(NCc2ccccc2)c2ccccc2n1", "Potency": "> 20 µM (inactive)"}
{"smiles": "CC(=O)N1CCC2(CC1)CCN(c1ccccn1)CC2", "Potency": "> 4 µM (inactive)"}
{"smiles": "COCC(=O)N1CCC2(CCCN(C(=O)Nc3cccc(F)c3)C2)CC1", "Potency": "> 20 µM (inactive)"}
{"smiles": "COc1ncc2nc(-c3cccs3)c(=O)n(CCC#N)c2n1", "Potency": "> 20 µM (inactive)"}
{"smiles": "O=C(c1ccco1)N1CCC2(CC1)CN(c1ccccn1)C2", "Potency": "> 20 µM (inactive)"}
{"smiles": "COc1ccccc1CNc1ncncc1-c1ccc(C(=O)N(C)C)cc1", "Potency": "> 20 µM (inactive)"}
{"smiles": "COCCn1c(=O)c(-c2ccc(Cl)cc2)nc2cnc(N3CCNCC3)nc21", "Potency": "> 20 µM (inactive)"}
{"smiles": "COc1ccccc1-c1nc(N(C)C)c2ccccc2n1", "Potency": "> 20 µM (inactive)"}
